Here are results for 58 compounds from article PMC4336329 (PLoS ONE, 2015).

Screen size: about 310,000 compounds; about 14,000 (4.5%) showed an effect of 50% or more. Effects have a minus sign here. This is one part of a sample in which strong results are shown more often than they occur.
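Further: peak tail current of the secondary pulse compared with the same well before compound.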

The assay deals with human ether-à-go-go-related gene (hERG) potassium channel (human, UniProt Q12809). The assay can be described thus: primary screen, population patch clamp on CHO cells stably expressing hERG; higher = less effect of the substance.
Sequence of human ether-à-go-go-related gene (hERG) potassium channel (Q12809 whole entry, looked up): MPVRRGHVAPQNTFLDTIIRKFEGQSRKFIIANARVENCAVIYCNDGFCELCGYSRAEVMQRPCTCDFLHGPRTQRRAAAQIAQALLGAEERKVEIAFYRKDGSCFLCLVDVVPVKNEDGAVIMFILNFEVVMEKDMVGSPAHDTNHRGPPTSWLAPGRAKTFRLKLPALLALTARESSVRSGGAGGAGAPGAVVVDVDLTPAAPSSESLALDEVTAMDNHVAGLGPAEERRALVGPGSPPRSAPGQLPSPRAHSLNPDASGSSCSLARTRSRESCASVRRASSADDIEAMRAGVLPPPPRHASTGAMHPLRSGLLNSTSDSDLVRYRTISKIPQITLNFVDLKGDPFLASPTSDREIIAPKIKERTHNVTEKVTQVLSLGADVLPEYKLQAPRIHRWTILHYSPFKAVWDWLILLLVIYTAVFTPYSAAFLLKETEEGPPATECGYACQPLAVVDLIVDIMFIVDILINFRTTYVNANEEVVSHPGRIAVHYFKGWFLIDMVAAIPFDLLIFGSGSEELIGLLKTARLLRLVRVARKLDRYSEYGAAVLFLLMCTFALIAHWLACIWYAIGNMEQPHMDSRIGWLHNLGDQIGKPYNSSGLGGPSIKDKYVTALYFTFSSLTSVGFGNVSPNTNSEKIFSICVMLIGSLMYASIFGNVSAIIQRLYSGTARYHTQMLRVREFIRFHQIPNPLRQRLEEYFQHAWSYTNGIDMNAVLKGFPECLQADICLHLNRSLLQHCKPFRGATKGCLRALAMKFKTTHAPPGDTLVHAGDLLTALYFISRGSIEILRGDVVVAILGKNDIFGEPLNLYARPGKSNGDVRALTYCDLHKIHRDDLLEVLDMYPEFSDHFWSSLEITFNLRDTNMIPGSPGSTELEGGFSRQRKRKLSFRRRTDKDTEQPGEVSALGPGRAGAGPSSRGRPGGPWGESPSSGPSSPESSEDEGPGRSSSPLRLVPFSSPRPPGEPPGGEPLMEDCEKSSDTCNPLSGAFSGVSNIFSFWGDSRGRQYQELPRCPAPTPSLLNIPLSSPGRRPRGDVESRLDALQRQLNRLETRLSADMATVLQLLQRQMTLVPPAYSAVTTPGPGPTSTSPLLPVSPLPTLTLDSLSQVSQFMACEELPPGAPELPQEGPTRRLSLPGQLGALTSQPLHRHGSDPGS
Turning to `O=C(Nc1ccccc1N1CCCCC1)c1cccc(Cl)c1`, the “hERG current change (%, negative = inhibition) at 10uM” value worked out at 13.5%.
For the compound `COc1ccc(OCC(O)CNC2CCCC2)cc1.Cl` (stereo not shown), the “hERG current change (%, negative = inhibition) at 10uM” value was 12.8%.
In the case of `Cc1cccn2c(=O)c(C=O)c(N3CCN(C)CC3)nc12` it was -0.442%.
The figure for `C=CCNC(=O)c1ccc(OC)cc1` is -12%; for `CCCCOC(=O)CSc1nnc(-c2cc(OC)c(OC)c(OC)c2)o1` it is -11.9%.
Turning to `CCOCC(=O)N1CCN(c2ccc(F)cc2)CC1`, the “hERG current change (%, negative = inhibition) at 10uM” value was -15.9%.
Regarding `O=[N+]([O-])c1ccc(CN2CCN(c3nc4ccccc4s3)CC2)cc1`, the “hERG current change (%, negative = inhibition) at 10uM” value was -1.07%.
The figure for `O=C(N1CCCCC1)N1CCN(S(=O)(=O)c2cccc([N+](=O)[O-])c2)CC1` is -15.8%; for `O=C(C1CCCN(S(=O)(=O)c2ccc(F)cc2)C1)N(Cc1cccs1)C1CC1` (stereo not shown) it is -78.2%.
In the case of `COCC(C)N=C1NN=C(c2cc(C)n(Cc3ccccc3Cl)c2C)CS1` (stereo not shown) it was -9.9%; in that of `COc1ccc(C(=O)NC(=S)N(CCC(C)C)c2c(N)n(Cc3ccccc3)c(=O)[nH]c2=O)cc1`, -5.8%.
In the case of `Cc1nc(SCC(=O)NC2CCCC2)c2c(C)c(C)sc2n1` it was -4.48%; in that of `Cc1ccc(S(=O)(=O)/N=C(/Nc2ccc(F)cc2F)c2ccccc2)cc1`, 12.9%.
For `CC1CCCN(C(=O)C(=O)Nc2ccc3nc4n(c(=O)c3c2)CCCCC4)C1` (stereo not shown), the “hERG current change (%, negative = inhibition) at 10uM” value is -17.8%.
For `CCOC(=O)c1cnc(SCC(=O)Nc2sc(C)c(C)c2C#N)nc1N`, the “hERG current change (%, negative = inhibition) at 10uM” value is listed as 14.2%.
The figure for `O=C(NCC1CCCO1)c1ccc2c(=O)n(CC3CCCO3)c(=S)[nH]c2c1` (stereo not shown) is 6.52%.
With `N[C@@H](Cc1ccc(O)c(I)c1)C(=O)O`, the “hERG current change (%, negative = inhibition) at 10uM” value is listed as 17.6%.
Take `CC1(C)Cc2cccc(OCC(=O)N3CCN(c4ccccc4F)CC3)c2O1`: the “hERG current change (%, negative = inhibition) at 10uM” value was found to be -22.4%.
In the case of `CCCCn1c(=S)[nH]c2ccccc2c1=O` it was 13.7%.
The figure for `COc1ccc(NC(=O)CNC(=O)Cc2cccc3ccccc23)c(OC)c1` is 2.01%.
The figure for `CCOC(=O)C1(Cc2ccc(Cl)cc2)CCN(C(=O)c2cscn2)CC1` is -37.4%.
`Cc1ccccc1S(=O)(=O)Cc1ccc(C(=O)N(C)C2CCCCC2)o1`: the “hERG current change (%, negative = inhibition) at 10uM” value was found to be -12.5%.
In the case of `COc1cc([C@@H]2C[C@H]3CN(c4ccccc4)C(=O)[C@]34CCCN24)cc(OC)c1OC` it was -32%; in that of `CCCC(=O)NC(=S)Nc1cccc(NC(=O)c2ccccc2Cl)c1`, -3.15%; in that of `CCn1c(=O)c(C(=O)CN2CCN(Cc3ccc4c(c3)OCO4)CC2)c(N)n(Cc2ccccc2)c1=O`, -72%.
The figure for `COc1cccc(CN(C)C(=O)c2ccc3nccnc3c2)c1` is -6.89%; for `CCOC(=O)N1CCN(C(=O)C2CC(=O)N(c3ccc(C)cc3)C2)CC1` (stereo not shown) it is -47.9%; for `COc1ccc(-c2ccc(Nc3ccc(S(=O)(=O)N4CCCC4)cc3)nn2)cc1OC` it is 6.55%.
In the case of `Cl.O=C(NCCCn1ccnc1)c1ccc(S(=O)(=O)N2CCOCC2)cc1` it was 8.09%.
`COc1ccc(C(=O)OCCNC(=O)c2c(Cl)nc3ccccn23)cc1.Cl`: the “hERG current change (%, negative = inhibition) at 10uM” value is -6.58%.
Take `COc1ccc(CN2CCCC(C(=O)c3cccc(OC(C)C)c3)C2)cc1Cn1cccn1` (stereo not shown): the “hERG current change (%, negative = inhibition) at 10uM” value is -69.9%.
In the case of `CCC(=O)c1ccc(OCC(O)CNCCc2ccc(Cl)cc2)cc1` (stereo not shown) it was -72.1%.
On to `CCc1sc(C(=O)NCc2ccccc2)cc1C`, for which the “hERG current change (%, negative = inhibition) at 10uM” value was -9.06%.
The figure for `CC(=O)Nc1cccc(C(=O)OC(C)C(=O)N2CCc3ccccc32)c1` (stereo not shown) is -33.2%; for `O=C(O)/C=C/C(=O)N1CCN(Cc2ccc3c(c2)OCO3)CC1` it is 4.54%; for `O=C(CSC1CS(=O)(=O)c2cc([N+](=O)[O-])ccc21)NNC(=O)c1ccccc1` (stereo not shown) it is -20.7%.
The figure for `CCOc1ccc(NC(=O)C(C)Oc2ccc(C#N)cc2)cc1S(=O)(=O)N1CCCC1` (stereo not shown) is -62.1%.
Regarding `Cc1ccc(C)c(-n2nnnc2SCC(=O)NCC2CCCO2)c1` (stereo not shown), the “hERG current change (%, negative = inhibition) at 10uM” value is given as -4.18%.
The figure for `COc1ccc(/C=C/c2cc(-c3ccc(C)cc3)o[n+]2C)cc1.F[B-](F)(F)F` is -77.1%; for `CC1=CC(=C2C(=O)NC(=S)NC2=O)C=C(C(F)(F)F)N1CCc1ccccc1` it is 12.9%; for `Cc1cccnc1NC(=O)CNC(=O)c1cccs1` it is -8.89%.
With `CC[C@H](C)[C@H](NC(=O)OCc1ccccc1)C(=O)OCC(=O)N(C)CC(=O)Nc1ccccc1Cl`, the “hERG current change (%, negative = inhibition) at 10uM” value is -64.5%.
The figure for `O=S(=O)(CCN1CCOCC1)c1ccccc1` is 8.81%.
In the case of `O=C(Nc1cc([N+](=O)[O-])ccc1N1CCCC1)c1cccs1` it was -65.4%; in that of `COc1ccc(/C=C/C(=O)N2CCCc3ccccc32)cc1`, -16.8%; in that of `Cc1cc(C)c(NC(=O)CSc2nnc(CNC(=O)c3ccccc3F)o2)c(C)c1`, -6.38%.
Take `O=S(=O)(c1ccc(Cl)cc1)N1CCN(CCc2ccncc2)CC1`: the “hERG current change (%, negative = inhibition) at 10uM” value is -55.3%.
The figure for `Cl.c1ccc(CNc2ncnc3ccccc23)cc1` is 4.3%; for `CC1CCCN(CC(=O)N2c3ccccc3Sc3ccccc32)C1` (stereo not shown) it is 1.98%.
The figure for `O=C(NCC1CCCN(C(=O)c2cccc(C(F)(F)F)c2)C1)c1ccc(F)cc1` (stereo not shown) is -8.13%; for `CCCc1cc(=O)oc2cc(C)cc(OCC(=O)NCCCn3ccnc3)c12` it is -76.4%.
The figure for `CC(C)=CCN1CCN(Cc2cn[nH]c2C2CCCCC2)CC1CCO` (stereo not shown) is 0.0652%; for `Cc1ccc2oc(=O)c3cc(C(=O)NCCCN4CCc5ccccc5C4)sc3c2c1` it is -6.63%; for `CCN1CCN(c2ccc(S(=O)(=O)N3CCCCC3)cc2NC(=O)c2cccc(C(F)(F)F)c2)CC1` it is -46.7%.
With `CCCCNC(=O)[C@H](CSCc1ccccc1)N1Cc2ccccc2C1=O`, the “hERG current change (%, negative = inhibition) at 10uM” value is given as -68.5%.
In the case of `COc1ccc(C(=O)/C(=C/N(C)C)S(=O)(=O)c2ccccc2)cc1` it was 10.8%; in that of `COc1cc(C(=O)OC(C)C(=O)Nc2ccc3c(c2)OCO3)ccc1OCc1c(C)noc1C` (stereo not shown), 15.8%; in that of `Cc1ccc(NC(=O)NCCN2CCCCC2)cc1Cl`, -51.7%.
